The list is not random: actives were taken first. Their share in the collection is about 21%.
Shiga toxin inh = inhibitors of Shiga toxin in Vero cells. AID 2315. inhibition, % at 38.7 µM. actives 9.2% (n = 290,000). Vero cells, Shiga toxin protein synthesis inhibition reporter; in the data active = inhibition mostly above about 28%, no sharp cut-off; inactive = mostly below about 43%; also: 0% is about no effect
Pf growth 96h = P. falciparum growth inhibition at 96 hours; actives 6.9% (n = 320,000); Potency, µM (series often up to 28.7 µM), without a hit: at the highest dose activity change, negative = inhibition, actives largely listed as inhibitors; P. falciparum luciferase reporter growth, 96 h; AID 504834; also: potency is read from the fitted curve at half-maximal effect; % is scaled to controls: 0 for no effect and ±100 for the full control effect
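P. falciparum expressing integrated firefly luciferase grown in erythrocytes (2% hematocrit, 0.05% parasitemia final) with compounds for 96 hours at 37 C, 5% CO2. Growth inhibition read as loss of luminescence after adding luciferase detection reagent.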
Pf growth 48h = P. falciparum growth inhibition at 48 hours (one generation) | P. falciparum luciferase growth in erythrocytes, 48 h | Potency, µM (top dose mostly 28.7 µM), for the others: top-dose activity change, negative = inhibition, actives largely listed as inhibitors | actives 5.9% (n = 310,000) | AID 504832; also: potency is read from the fitted curve at half-maximal effect; % is scaled to controls: 0 for no effect and ±100 for the full control effect
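A one-generation exposure of luciferase-tagged malaria parasites in RPMI 1640/Albumax erythrocyte culture, 37 C and 5% CO2. Inhibition is inferred from decreased luminescence after adding detection reagent.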
NS1 function inh = inhibitors of influenza NS1 protein function; Potency, µM (doses to about 46.1 µM), without a hit: at the highest dose activity, positive = more growth; actives 0.4% (n = 270,000); calls by dose curve; also: potency is read from the fitted curve at half-maximal effect; actives are rising curves; nearly all actives have a fitted effect of over 50% in size
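Compounds were scored for reversing the slow growth caused by influenza A NS1 in S. cerevisiae, measured by optical density at 600 nm. Assay medium contained 2% galactose at pH 6.0; NS1-free yeast of the same strain were the positive control.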
Sm TGR inh = S. mansoni TGR enzyme inhibition | actives 3% (n = 360,000) | purified TGR, DTNB reduction, TNB absorbance 405 nm | AID 485364 | Potency, µM (highest dose often 114 µM), for the others: at the highest dose activity change, negative = inhibition, hits mostly inhibitors; also: potency is read from the fitted curve at half-maximal effect; % is scaled to controls: 0 for no effect and ±100 for the full control effect; nearly all actives have a fitted effect of over 60% in size
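First, TGR (20 nM dispensed) and NADPH were mixed with compound. Second, a 15 min room-temperature incubation followed. Third, further NADPH and then DTNB were added to start the reaction. Finally, TNB absorbance was monitored kinetically.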
Cycloheximide cs = counter-screen hit for Shiga toxin inhibitors, cycloheximide. max response, %. actives 12% (n = 300,000). cell reporter, cycloheximide protein synthesis inhibition counterscreen; in the data active = max response mostly above about 13%, no sharp cut-off; inactive = mostly below about 14%; also: read at 38.3 µM for the half of the compounds with a filed dose; 0% is about no effect
Active calls of the source: *; [ ] = remark or other dose. Unless noted, calls follow the shape of the dose curve; as a rule, active = well fitted curve in the direction sought with a large enough effect; inconclusive = small, poorly fitted or top-dose-only effect, or another doubt; inactive = no such curve, though single readings can be large; an effect the other way counts as inactive or inconclusive.

COc1cc(CC(=O)NCc2ccc3c(c2)OCO3)cc(OC)c1OC was read as Shiga toxin inh 1, Pf growth 48h -21%, NS1 function inh -1%, Sm TGR inh -31% and Cycloheximide cs 0.
Screening COc1cc([C@@H]2c3cc4c(cc3[C@@H](O)[C@@H](CO)[C@@H]2CO)OCO4)cc(OC)c1O[Si](C)(C)C(C)(C)C returned Shiga toxin inh -16, Pf growth 96h inconclusive, Pf growth 48h 9.3µM*, NS1 function inh 1%, Sm TGR inh -5% and Cycloheximide cs -9.
CN(C)C(=O)C1CCN(Cc2c[nH]c3ccccc23)CC1 was read as NS1 function inh 3%.
For CCOP(=O)(OCC)C(Nc1ccccc1)c1ccccc1C(F)(F)F (stereo unspecified) the results were Shiga toxin inh 9, Pf growth 96h -19%, Pf growth 48h inconclusive, NS1 function inh -2%, Sm TGR inh 1% and Cycloheximide cs -2.
For COc1ccc(-n2cnc3cc(NS(=O)(=O)c4ccccc4)ccc32)cc1 the results were Shiga toxin inh 37*, Pf growth 96h inconclusive, Pf growth 48h inconclusive, NS1 function inh 7%, Sm TGR inh -13% and Cycloheximide cs 21*.
For Cc1cc(C(=O)Nc2cccc(C)c2C)n(-c2ccccc2)n1 the results were Shiga toxin inh 51*, Pf growth 96h 21%, Pf growth 48h 30%, NS1 function inh -3%, Sm TGR inh 0% and Cycloheximide cs 24*.
CN(C[C@H](Cc1ccccc1)N(C[C@H](Cc1ccccc1)N(CC1(c2ccccc2)CC1)N=O)N=O)N=O was read as Shiga toxin inh -17, Pf growth 96h 10µM*, Pf growth 48h inconclusive, NS1 function inh 8%, Sm TGR inh inconclusive and Cycloheximide cs 1.
CCC(C)NC(=O)CSc1nc2c(sc3ccccc32)c(=O)n1Cc1ccccc1Cl (stereo unspecified) was read as Sm TGR inh -2%.
For CCCN(CCC)CCCNC(=O)c1cc2c(-c3ccc(OC)c(OC)c3)nn(C)c2s1 the results were Shiga toxin inh 2, Pf growth 96h 1%, Pf growth 48h 2.1µM*, NS1 function inh 1%, Sm TGR inh -20% and Cycloheximide cs 1.
O=C(Nc1cccc2ccccc12)c1cnccn1 was read as Shiga toxin inh 62*, Pf growth 48h 116%, NS1 function inh -3%, Sm TGR inh 1% and Cycloheximide cs 31*.
`Cc1cc(Cl)n2ncc(-c3ccccc3)c2n1` gave Shiga toxin inh 62*, Pf growth 96h 284%, Pf growth 48h 220%, NS1 function inh -5%, Sm TGR inh inconclusive and Cycloheximide cs 57*.
Screening CCCc1ccc2oc(C(=O)N3CCN(c4cnccn4)CC3)c(C)c2c1 returned Shiga toxin inh 6, Pf growth 96h 35%, Pf growth 48h inconclusive, NS1 function inh -61%, Sm TGR inh -13% and Cycloheximide cs 12*.
`CCOc1ccccc1NC(=O)c1cnccn1` gave Shiga toxin inh -5, Pf growth 96h 12µM*, Pf growth 48h inconclusive, NS1 function inh -18%, Sm TGR inh -14% and Cycloheximide cs -2.
For COc1ccccc1CC(=O)NC1CCN(Cc2ccccc2)CC1 the results were Shiga toxin inh -6, Pf growth 96h 4%, Pf growth 48h 27%, NS1 function inh 2%, Sm TGR inh -3% and Cycloheximide cs -2.
For NS(=O)(=O)c1cc(C(=O)Nc2ccc3c(c2)CCC3)ccc1Cl the results were Shiga toxin inh 89*, Pf growth 96h 15%, Pf growth 48h 41%, NS1 function inh 8%, Sm TGR inh 2% and Cycloheximide cs 20*.
Screening Cc1c(C(=O)NC(C)c2ccccn2)oc2c(Cl)cccc12 (stereo unspecified) returned Pf growth 96h inconclusive, Pf growth 48h inconclusive and Sm TGR inh 2%.
Screening CCc1cccc(C)c1NC(=O)Cn1cc2c(n1)CCCC2 returned Sm TGR inh 6%.
Screening Cc1nc2c(-c3ccc(F)cc3)c(C)nn2c(N2CCOCC2)c1C returned Shiga toxin inh 18, Pf growth 96h 2%, Pf growth 48h inconclusive, NS1 function inh -31%, Sm TGR inh 4% and Cycloheximide cs 3.
Cc1ccc(N2C(=O)Nc3cc(Cl)c(Cl)cc3N2O)cc1Cl was read as Shiga toxin inh -15, Pf growth 96h 27%, Pf growth 48h inconclusive, Sm TGR inh 12% and Cycloheximide cs -3.
CCOC(=O)/C(C#N)=C\C1=C(N2CCOCC2)CC(C)(C)OC1 was read as Shiga toxin inh 27, Pf growth 96h -18%, Pf growth 48h 3%, Sm TGR inh 32µM* and Cycloheximide cs 9.
For COc1ccc(CNC(=O)CSc2ncc3c(n2)-c2cc(Cl)ccc2N(C)S3(=O)=O)cc1 the results were Sm TGR inh 6%.
For O=C(CSc1ccc(Cl)cc1)Nc1cccc(-c2nc3ncccc3o2)c1 the results were Shiga toxin inh 6, Pf growth 96h inconclusive, Pf growth 48h inconclusive, NS1 function inh -7%, Sm TGR inh -8% and Cycloheximide cs -1.
CCc1ccc2[nH]c(=O)c(CN(Cc3ccccc3)C(=O)Nc3ccccc3OC)cc2c1 was read as Shiga toxin inh -5, Pf growth 48h -93%, NS1 function inh 3%, Sm TGR inh -2% and Cycloheximide cs 1.
Clc1ccc(C2=Nn3c(Cn4nnc5ccccc54)nnc3SC2)cc1 was read as Shiga toxin inh -8, Pf growth 96h -5%, Pf growth 48h inconclusive, NS1 function inh 2%, Sm TGR inh -6% and Cycloheximide cs 1.
For O=C(c1ccccc1Sc1cccc2ccccc12)N1CCOCC1 the results were Shiga toxin inh -6, Pf growth 96h inconclusive, Pf growth 48h 10µM*, NS1 function inh -9%, Sm TGR inh 0% and Cycloheximide cs -2.
CC(=O)c1ccc(NC(=O)c2ccc([N+](=O)[O-])o2)cc1 was read as Shiga toxin inh 98*, Pf growth 96h 3%, Pf growth 48h -11%, NS1 function inh -117%, Sm TGR inh 28µM* and Cycloheximide cs 34*.

From PubChem BioAssay
